High-throughput results: PubChem, National Center for Advancing Translational Sciences (NCATS)
Hits are enriched below; roughly 6.1% of the tested compounds scored in any of these assays.
D1 PAM – enhances dopamine response at the human D1 receptor. P21728. potentiation, % at 10 µM. HEK293 TREx D1 cells, calcium flux, dopamine EC20 potentiation. 360,000 tested, 0.036% active. AID 504651; in the data active means potentiation above about 30%
Target sequence (P21728 whole entry, looked up): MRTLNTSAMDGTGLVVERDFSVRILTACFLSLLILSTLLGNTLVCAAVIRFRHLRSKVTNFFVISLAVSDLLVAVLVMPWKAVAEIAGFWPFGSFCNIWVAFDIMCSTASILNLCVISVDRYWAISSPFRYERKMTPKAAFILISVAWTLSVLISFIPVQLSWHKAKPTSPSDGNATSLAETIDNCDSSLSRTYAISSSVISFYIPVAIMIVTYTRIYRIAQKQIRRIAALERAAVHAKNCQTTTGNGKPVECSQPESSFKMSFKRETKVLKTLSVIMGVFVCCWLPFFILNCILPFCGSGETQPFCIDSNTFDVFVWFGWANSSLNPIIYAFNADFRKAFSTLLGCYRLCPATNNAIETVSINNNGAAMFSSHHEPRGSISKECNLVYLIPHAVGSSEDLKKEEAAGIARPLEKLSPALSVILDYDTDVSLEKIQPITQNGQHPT
D1 antag – blocks dopamine activation of the human D1 receptor; HEK293 TREx D1 cells, calcium flux, dopamine EC80; active compounds read low; AID 504652; P21728; activity change, negative = inhibition, % at 10 µM; 360,000 tested, 3.2% active; in the data active means activity change below about -30%
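Compound effects on dopamine-evoked calcium signalling were measured in tetracycline-induced HEK293 Trex D1 cells. Dopamine at EC80 followed a 180 s compound pre-read, and fluorescence was tracked kinetically for 180 s more.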
DRD3 agonist – activates the human D3 dopamine receptor; 410,000 tested, 0.58% active; D3R DiscoveRx beta-arrestin cells, luminescence, 90 min; P35462; max activation, %; in the data active means max activation above about 30%
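Agonist mode: compounds and dopamine controls were applied to plated cells for 90 min at 37 degrees C after an overnight attachment at 1500 cells/well. Luminescent read-out followed 30 - 60 minutes at room temperature with DiscoveRx detection reagent.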
D1 ag – agonists of human D1 dopamine receptor | P21728 | HEK293 T-REx D1 cells, calcium flux, agonist mode | activation, % at 2 µM | 360,000 tested, 1% active | AID 504660; in the data active means activation above about 30%
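Inducible HEK293 T-REx D1 cells, force-coupled to calcium signalling, were plated at 4000 cells/well with tetracycline and held overnight at 30 C. After no-wash calcium dye loading, compound-evoked calcium rise over 180 s flagged agonists.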
DRD3 antagonist – blocks the human D3 dopamine receptor | P35462 | D3R cells, DiscoveRx beta-arrestin luminescence, antagonist mode; active compounds read low | max response, negative = inhibition, % | 360,000 tested, 2.5% active | AID 652054; in the data active means max response below about -50%; inconclusive means no clear call, values can overlap the other calls
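Cells plated overnight at 1500 cells/well, then exposed to library compounds with dopamine controls for 90 minutes at 37 degrees C. DiscoveRx reagent added for 30–60 minutes at room temperature; luminescence read, quantitative HTS format.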
Each line names hits and unclear results; the compound was inactive in the other large screens; ! = not confirmed by another sample.

O=C(CO/N=C1\CCCc2nonc21)Nc1ccc(Br)cc1	DRD3 antagonist -83
CC(=O)C(=Cc1ccc(-c2ccccc2)cc1)C(=O)c1ccccc1	DRD3 antagonist -53 (no result: D1 PAM, D1 antag, D1 ag)
Cc1cccc(NC(=O)C2CCC(CNS(=O)(=O)c3csc(C(N)=O)c3)CC2)c1C (stereo unspecified)	none (no result: DRD3 antagonist)
O=C(CCC1N=C2c3ccccc3N=C(SCc3ccccc3F)N2C1=O)NCc1ccccc1 (stereo unspecified)	none (no result: DRD3 antagonist)
COc1ccc(-c2cc(C(=O)N3CCN(c4ccccc4)CC3)no2)cc1OC	none
CC(C)N=c1scc(-c2ccco2)n1/N=C/c1ccc(O)c(O)c1	none
C[C@H](NC(=O)c1nc[nH]c1C(=O)N1CCN(C(=O)OC(C)(C)C)CC1)c1ccccc1	none
O=P(c1ccccc1)(c1ccccc1)C(c1ccco1)N1CCOCC1 (stereo unspecified)	DRD3 antagonist -61
O=C(Nc1ccccc1)Nc1nc(Nc2cc(F)cc(F)c2)nc(NC2CCCC2)n1	none (no result: DRD3 agonist, DRD3 antagonist)
CC(C)c1nc(SCC(=O)c2c[nH]c3ccccc23)n[nH]1	DRD3 antagonist -61
FC(F)(F)c1cccc(Sc2nc(-c3ccccc3)nnc2C(F)(F)F)c1	DRD3 antagonist -61
COc1cc(-c2nnn(CC(=O)Nc3ccc(OC(F)(F)F)cc3)n2)cc(OC)c1OC	D1 antag -32 (no result: DRD3 antagonist)
CC(C)=CCN1CCN(Cc2ccc(C#CC(C)(C)O)s2)CC1CCO (stereo unspecified)	D1 antag -37
Cc1cnc(=O)[nH]c1SCc1ccc(C(F)(F)F)cc1	DRD3 agonist 31
O=C(NCCN1CCC(n2c(=O)[nH]c3ccccc32)CC1)c1ccc(F)cc1Cl	DRD3 antagonist -77 (no result: D1 PAM, D1 antag, D1 ag)
S=c1[nH]nc(-c2cc(-c3ccccc3)n[nH]2)n1/N=C/c1ccc(Cl)c(Cl)c1	none
CN1CCN(c2nc(-c3ccco3)cc(C(F)(F)F)n2)CC1	D1 antag -68, DRD3 antagonist -92
CC1CCCCC1NC(=O)CN1C(=O)c2ccccc2S1(=O)=O (stereo unspecified)	none
CC(=O)Oc1ccc(/C=C2/SC(=S)N(Cc3ccccc3)C2=O)cc1	none
Cc1ccc(OCC(=O)OCc2cc(=O)n3nc(-c4cccs4)sc3n2)cc1C	none (no result: DRD3 antagonist)
Cc1cc(SCC(=O)N/N=C/c2ccc(O)c(O)c2)nc2ccccc12	none
CCOC(=O)C1CCCN(C(=O)c2ccc3c(c2)N(Cc2ccc(Cl)cc2)C(=O)c2ccccc2S3=O)C1 (stereo unspecified)	none (no result: DRD3 antagonist)
COc1ccccc1NC(=O)c1cc(S(=O)(=O)NCc2ccccc2)ccc1F	none
COc1ccc(CCC(C)NCc2ccc(C(F)(F)F)cc2)cc1 (stereo unspecified)	DRD3 antagonist inconclusive
COc1ccccc1CN1CCCC(N2CCN(c3ccccc3OC)CC2)C1 (stereo unspecified)	D1 antag -50
CCOC(=O)c1ccc(-c2ccc(/C=N/NC(=O)CN(c3ccccc3Cl)S(C)(=O)=O)o2)cc1	DRD3 agonist 44
CC(=O)c1ccc(NC(=S)NCCc2cccc(Cl)c2)cc1	D1 antag -37
Cc1nc2ncnn2c(C)c1CCC(=O)NCCCN1CCN(c2cccc(Cl)c2)CC1	DRD3 antagonist -52
COc1ccc(CCCc2nnc(SCC(=O)Nc3ccc(Cl)cc3)o2)cc1	none (no result: DRD3 antagonist)
COc1ccc(NC(=O)C(NC(=O)C2CCC(C)CC2)C(C)C)cc1 (stereo unspecified)	none (no result: DRD3 antagonist)
CCOC(=O)c1ccc(NC(=O)c2c(N3CCCC3=O)c3cc(OC)ccc3n2C)cc1	none (no result: DRD3 antagonist)
COc1ccccc1-c1cc(C(=O)NCc2ccccc2)no1	DRD3 antagonist -52
COc1ccc(-c2n(CC(=O)OC3CC(C)CCC3C(C)C)c3ccccc3[n+]2C)cc1 (stereo unspecified)	DRD3 antagonist -86
CSc1ccc(NC(=O)NCCCN2CCC(Cc3ccccc3)CC2)cc1	D1 ag 195.9, DRD3 antagonist inconclusive
CC(=O)Nc1cccc(C(=O)/C=C/c2ccc(C)cc2)c1	none
COc1cccc(NC(=O)C2CCN(c3nc4ccccc4nc3C(F)(F)F)CC2)c1	DRD3 agonist 32 (no result: DRD3 antagonist)
Cc1noc(C)c1CSc1ccc(Br)cc1	D1 antag -33
CCOC(=O)C1(CC2CC2)CCN(Cc2cn[nH]c2-c2ccccc2)CC1	none
Fc1ccc2c(c1)Sc1ccc(Cl)cc1CC2N1CCN(CCC2OCCO2)CC1 (stereo unspecified)	DRD3 antagonist -93.3 (no result: D1 PAM, D1 antag, D1 ag)
O=C(CN1C(=O)COc2ccccc21)N(CCCN1CCOCC1)CC1CC=CCC1 (stereo unspecified)	DRD3 antagonist -57
CCCCNc1c(-c2ccc(SC3CCCCC3)cc2)nc2ccccn12	DRD3 agonist 72!
CCCc1cc(=O)[nH]c(SCC)n1	none (no result: D1 PAM, D1 antag, D1 ag)
O=C1/C(=C\c2ccc(O)cc2)SC(=S)N1Cc1ccccc1	DRD3 antagonist -82
COc1ccc(C(=O)NC(=S)NNC(=O)Cc2cccs2)cc1	DRD3 antagonist -66.8
CC(C)(C)c1ccc(C2C(C(=O)c3ccco3)=C(O)C(=O)N2CC2CCCO2)cc1 (stereo unspecified)	none
CC(C)OC(=O)c1c(NC(=O)c2cccc(C(F)(F)F)c2)sc2c1CCCC2	none (no result: DRD3 antagonist)
CC(C)OCCCNC(=O)c1ccc(CN2CCc3ccccc3C2)cc1	DRD3 antagonist -66.6
Cc1cccc(NC(=O)N2CCC(n3nnc4cc(C)ccc43)CC2)c1	none
COc1cccc(CNC(=O)Cn2cc3c(n2)-c2c(oc(C(=O)N4CCOCC4)c2C)CC3)c1	none (no result: DRD3 antagonist)
O=C(O)c1cc([N+](=O)[O-])c(Sc2nc3ccccc3[nH]2)c([N+](=O)[O-])c1	none
O=C(COc1ccccc1)Nc1ccc([N+](=O)[O-])cc1	D1 antag -81.6
Cc1cccc(-n2c3nc(=O)[nH]c(=O)c-3cc3ccc(Cl)cc32)c1C	none (no result: DRD3 antagonist)
COc1ccc(N(C)C(=O)CCn2cnc3onc(-c4ccc(F)cc4)c3c2=O)c(OC)c1	none (no result: DRD3 antagonist)
COc1cc2c(cc1CNC[C@H]1O[C@@H](n3cnc4c(N)ncnc43)[C@H](O)[C@@H]1O)OCO2	DRD3 agonist 39 (no result: D1 PAM, D1 antag, D1 ag)
COc1cccc(C(=O)CSc2nnnn2C)c1	DRD3 antagonist -63.8
O=C(CSc1nc2c([nH]c3ccccc32)c(=O)n1-c1ccccc1)N1CCCCC1	none (no result: DRD3 antagonist)
O=C(Oc1c(CN2CCOCC2)cc(Cl)c2cccnc12)c1ccc(F)cc1	DRD3 antagonist -61.4
O=C(NC1CCCC1)c1cc(-c2ccccc2O)on1	none
Cc1ccc2oc(=O)n(Cc3ccccc3Cl)c2c1	none (no result: DRD3 antagonist)
O=C(Nc1nc2c(F)cc(F)cc2s1)C1CCN(C(=O)c2ccc(F)cc2)CC1	none
NC(=O)C(c1ccccc1)(c1ccccc1)[C@@H]1CCN(CCc2ccc3c(c2)CCO3)C1	none (no result: D1 PAM, D1 antag, D1 ag, DRD3 antagonist)
COc1cc(CNCc2ccccc2)c(Br)cc1OC1CCCC1	DRD3 antagonist -62 (no result: D1 antag)
O=C(NN=C1CCCC1)c1sc2ccccc2c1Cl	none
CCn1c(CN2CCC(C)CC2)nc2cc(NC(=O)COc3ccc([N+](=O)[O-])cc3)ccc21	none (no result: DRD3 antagonist)
CCOC(=O)/C(=C\c1cccc(O)c1)c1nc2sc(C)c(C)c2c(=O)[nH]1	DRD3 antagonist -58
